Screens: PubChem BioAssay, National Center for Advancing Translational Sciences (NCATS)
NPC1 promoter act – NPC1 promoter activation; Potency, µM (top dose mostly 9.22 µM), most hits filed as activators; Huh7 NPC1 promoter luciferase reporter, 24 h; hit rate 2.4% among 320,000; AID 485313; note: nearly all actives have a fitted effect of over 60% in size
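Stably transfected Huh7 (NPC1 promoter→luciferase), 1500 cells/well in Opti-MEM + 10% FBS, 2 h settle, then compound 24 h at 37 °C. Luminescence after 10 min with Amplite reagent.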
ELG1 repair inh – ELG1-dependent DNA repair inhibition | HEK293T ELG1-luciferase reporter, luminescence, 16 h; DNA damage induced by 5-fluorouridine | Potency, µM (highest dose often 46.1 µM), hits mostly inhibitors | hit rate 2.3% among 330,000 | AID 504467; note: nearly all actives have a fitted effect of over 55% in size
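Cells (2,000 per well) received 5-fluorouridine plus test compound or DMSO and were incubated 16 hr at 37 °C, 5% CO2. Luciferase activity was read by luminescence 30 min after ONE-Glo addition; signal suppression marked inhibition of damage-induced ELG1 function.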
Rab9 promoter act – Rab9 promoter activation | Potency, µM (top dose mostly 9.22 µM), actives largely listed as activators | Huh7 Rab9 promoter-luciferase reporter, luminescence, 24 h | AID 485297 | hit rate 2.8% among 320,000; note: nearly all actives have a fitted effect of over 60% in size
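Stable Rab9-luc Huh7, 1500 cells/well, 2 h settle; cmpd in DMSO, 24 h, 37 °C/5% CO2; luciferase reagent 10 min RT; luminescence.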
FLuc modulator – inhibits or activates purified firefly luciferase, miR-21 counter-screen; P08659; hit rate 6.9% among 360,000; purified FLuc, Km substrates, luminescence inhibition; Potency, µM (doses to about 57.5 µM), most hits filed as inhibitors; note: nearly all actives have a fitted effect of over 55% in size
Target sequence (P08659 whole entry, looked up): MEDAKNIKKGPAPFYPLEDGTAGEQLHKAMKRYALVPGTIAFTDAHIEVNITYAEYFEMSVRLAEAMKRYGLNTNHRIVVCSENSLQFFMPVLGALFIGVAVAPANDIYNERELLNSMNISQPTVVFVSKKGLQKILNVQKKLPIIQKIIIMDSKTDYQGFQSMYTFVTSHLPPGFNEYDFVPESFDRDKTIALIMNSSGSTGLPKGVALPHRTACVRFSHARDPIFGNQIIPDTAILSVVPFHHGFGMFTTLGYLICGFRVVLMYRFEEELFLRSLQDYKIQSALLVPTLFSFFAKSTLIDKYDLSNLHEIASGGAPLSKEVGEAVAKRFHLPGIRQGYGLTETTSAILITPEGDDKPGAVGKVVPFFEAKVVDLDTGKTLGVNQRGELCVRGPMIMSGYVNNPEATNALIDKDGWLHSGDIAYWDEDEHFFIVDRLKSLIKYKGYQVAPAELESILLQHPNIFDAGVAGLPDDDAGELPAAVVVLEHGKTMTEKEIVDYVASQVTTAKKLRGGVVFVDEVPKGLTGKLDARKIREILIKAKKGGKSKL
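Biochemical qHTS of compounds, final roughly 60 µM downward over six points, against 10 nM purified firefly luciferase using Km concentrations of substrates (10 uM D-luciferin, 10 uM ATP) in Tris acetate pH 7.5 buffer; luminescence output.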
SMN2 splice up – enhancers of SMN2 splice variant expression; HEK293 SMN2-luciferase splicing reporter, luminescence, 30-36 h; Potency, µM (series often up to 46.1 µM), usual class: activators; hit rate 2.8% among 210,000; AID 1458; note: nearly all actives have a fitted effect of over 55% in size
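HEK293 cells carry an SMN2 minigene-luciferase reporter in which exon 7 inclusion puts luciferase in frame. Cells were seeded at 2000 cells/well, attached for 10-12 hours, then exposed to compounds for 30-36 hours at 37C before ONE-Glo luminescence.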
ELG1 genotox – inducers of genotoxicity in HEK293T ELG1-luciferase cells; HEK293T ELG1-luciferase reporter, luminescence, 16 h; Potency, µM (top dose mostly 46 µM), most hits filed as activators; hit rate 1.3% among 330,000; note: nearly all actives have a fitted effect of over 60% in size
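Quantitative HTS format in 1536-well plates. HEK293T ELG1-luciferase reporter cells receive test compound and are incubated 16 hr at 37 °C, 5% CO2; ONE-Glo added, 30 min room temperature, then luminescence read.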
Large screens that a line does not name were inactive. Sampled rows, rich in hits. Any-hit rate of the full collection: about 9.4%. Calls come from the whole dose curve; as a rule, active = well fitted curve in the direction sought with a large enough effect; inconclusive = small, poorly fitted or top-dose-only effect, or another doubt; inactive = no such curve, though single readings can be large; an effect the other way counts as inactive or inconclusive.

NC(=O)/C=C\c1cn(-c2ccccc2)nc1-c1ccc2c(c1)OCCO2	ELG1 repair inh 16.4µM
Cc1noc(C)c1CSc1nc2sc3c(c2c(=O)n1C)CCCC3	ELG1 repair inh 23µM
COc1cc(NC(=O)c2ccc(C)cc2)c(OC)cc1NC(=O)CN1CCOCC1	ELG1 repair inh inconclusive, FLuc modulator 19µM
O=C(N/N=C/c1ccc2c(c1)OCO2)c1cc(-c2ccccc2Cl)nc2ccccc12	ELG1 repair inh inconclusive, FLuc modulator inconclusive
COc1ccccc1NC(=O)Cn1cnc2sc(C(=O)Nc3cc(OC)c(OC)c(OC)c3)c(C)c2c1=O	ELG1 repair inh 8.2µM (no result: SMN2 splice up)
CC(C)(C)C(=O)Nc1cccc(C(=O)OCc2cc(=O)n3nc(C4CC4)sc3n2)c1	none (no result: NPC1 promoter act, ELG1 repair inh, Rab9 promoter act, SMN2 splice up, ELG1 genotox)
Cc1sc2c(c1C)c(=O)n(-c1ccccc1)c(=O)n2CC(=O)c1ccc(Cl)cc1	none (no result: NPC1 promoter act, ELG1 repair inh, Rab9 promoter act, ELG1 genotox)
Cc1cc(NC(=O)c2cccc(Br)c2)n[nH]1	NPC1 promoter act inconclusive, ELG1 repair inh inconclusive, Rab9 promoter act inconclusive, FLuc modulator 19µM, ELG1 genotox inconclusive (no result: SMN2 splice up)
O=C(Cc1ccc2cccnc2c1)c1ccc(O)cc1O	ELG1 repair inh inconclusive, Rab9 promoter act inconclusive, FLuc modulator 21µM, ELG1 genotox inconclusive
CN(C)c1ccc(CN(Cc2ccco2)C(=O)c2ccc(F)cc2)cc1	none (no result: NPC1 promoter act, ELG1 repair inh, Rab9 promoter act, ELG1 genotox)
O=C(NC(=S)Nc1ccccc1)c1cccs1	NPC1 promoter act 2µM, ELG1 repair inh inconclusive, Rab9 promoter act inconclusive, FLuc modulator 16.9µM, ELG1 genotox inconclusive (no result: SMN2 splice up)
COc1ccc2oc(=O)c(-c3cn4ccc(C)cc4n3)cc2c1	NPC1 promoter act inconclusive, ELG1 repair inh inconclusive, Rab9 promoter act 3.16µM, FLuc modulator inconclusive, ELG1 genotox 20.6µM
COc1cccc(NC(=O)N(Cc2cc3cc(C)cc(C)c3[nH]c2=O)CC2COCCO2)c1 (stereo not given)	ELG1 repair inh 7.3µM
Cc1ccccc1NC(=O)/C(C#N)=C/c1ccc(-c2ccc(Cl)c(C(=O)O)c2)o1	NPC1 promoter act 2.8µM, ELG1 repair inh inconclusive, Rab9 promoter act 3.2µM, FLuc modulator 19µM (no result: SMN2 splice up)
O=C(CCSc1ccc(F)cc1)Nc1ccc(-n2cnnn2)cc1	ELG1 repair inh 18µM
COc1ccc2nc3cccc(OC)c3nc2c1	ELG1 repair inh inconclusive, Rab9 promoter act inconclusive, FLuc modulator inconclusive, SMN2 splice up inconclusive
Cc1nn(-c2ccccc2)nc1C(=O)Nc1nnc(C(F)(F)F)s1	ELG1 repair inh 15µM, FLuc modulator inconclusive (no result: SMN2 splice up)
COc1ccc(NC(=O)C2CC(=O)N/C(=N/N=C/c3ccccc3)S2)cc1 (stereo not given)	ELG1 repair inh inconclusive, ELG1 genotox inconclusive (no result: SMN2 splice up)
O=C1CC(c2ccccc2)Cc2[nH]c(=O)c(-c3nc(-c4ccc(F)cc4)cs3)cc21 (stereo not given)	none (no result: NPC1 promoter act, ELG1 repair inh, Rab9 promoter act, ELG1 genotox)
Cc1cc(OCC(=O)N(C)Cc2ccccc2)ccc1Br	NPC1 promoter act inconclusive, ELG1 repair inh inconclusive, Rab9 promoter act inconclusive, FLuc modulator 17µM (no result: SMN2 splice up)
CCn1cc(-c2cc(C(=O)O)c3ccccc3n2)c(C)n1	FLuc modulator 9.5µM
CCOc1ccccc1-n1c(SCC(=O)Nc2ccccc2C(=O)O)nc2ccccc2c1=O	NPC1 promoter act inconclusive, ELG1 repair inh inconclusive, Rab9 promoter act inconclusive, FLuc modulator 12µM (no result: SMN2 splice up)
Cc1c(CCC(=O)NCCC(=O)O)c(=O)oc2c(C)c3oc4c(c3cc12)CCCC4	FLuc modulator inconclusive (no result: SMN2 splice up)
CCc1cccc(NC(=O)CSC2=Nc3ccccc3N=C(c3ccc(F)cc3)C2)c1	none (no result: NPC1 promoter act, ELG1 repair inh, Rab9 promoter act, SMN2 splice up, ELG1 genotox)
Cc1ccc(C)c(NC(=O)CSc2ncc(S(=O)(=O)c3ccc(C)c(Cl)c3)c(=O)[nH]2)c1	FLuc modulator 11µM (no result: NPC1 promoter act, ELG1 repair inh, Rab9 promoter act, SMN2 splice up, ELG1 genotox)
COC(=O)c1sc(-c2ccccc2)cc1NC(=O)C1CC1	ELG1 repair inh inconclusive, FLuc modulator inconclusive
O=C(CCNC(=O)c1ccccc1)Nc1ccc(Cl)c(S(=O)(=O)N2CCCCC2)c1	ELG1 repair inh 16µM (no result: NPC1 promoter act, Rab9 promoter act, FLuc modulator, SMN2 splice up)
Cc1ccccc1-n1nc(CO)c(C(=O)NCc2cccs2)n1	none (no result: NPC1 promoter act, ELG1 repair inh, Rab9 promoter act, ELG1 genotox)
Cc1cc2cc3c(cc2nc1SCC(=O)N1c2ccccc2CC1C)OCO3 (stereo not given)	ELG1 repair inh inconclusive
CCCNc1ncnc2nc[nH]c12	none
O=[N+]([O-])c1ccc(N/N=C/c2ccccc2O)cc1	ELG1 repair inh inconclusive, FLuc modulator 15.1µM, ELG1 genotox inconclusive (no result: SMN2 splice up)
Cc1ccc(-c2cc(C(=O)N3CCOCC3)c3cc(C)ccc3n2)cc1	FLuc modulator 6.75µM (no result: SMN2 splice up)
Cn1c(-c2ccc3c(c2)OCO3)cnc1NCc1ccccc1	FLuc modulator inconclusive
O=C(Cn1ncc2c(Cl)cccc21)NCc1cccc(Br)c1	FLuc modulator 4.8µM (no result: NPC1 promoter act, ELG1 repair inh, Rab9 promoter act, SMN2 splice up, ELG1 genotox)
CN(c1ccc(C(=O)Nc2ccc(F)cc2F)cc1)S(=O)(=O)c1ccccc1	ELG1 repair inh 14.6µM (no result: SMN2 splice up)
CC(=O)NCCc1nc2cc(NC(=O)COc3ccc(C)cc3)ccc2n1C	none (no result: SMN2 splice up)
Cc1cccc(Oc2ccc(Cl)cc2N)c1	FLuc modulator 16.9µM
Cc1ccc(NS(=O)(=O)c2cnc(N)nc2)c(C)c1	none (no result: NPC1 promoter act, ELG1 repair inh, Rab9 promoter act, SMN2 splice up, ELG1 genotox)
Cn1cccc1-c1cc2n(n1)CCC(=O)N2CCCC(=O)NCc1cccc(Cl)c1	none (no result: NPC1 promoter act, ELG1 repair inh, Rab9 promoter act, SMN2 splice up, ELG1 genotox)
Cc1cc(C)c(S(=O)(=O)N2CCOC2CNC(=O)C(=O)NCCCN2CCOCC2)c(C)c1 (stereo not given)	NPC1 promoter act 2.5µM, ELG1 repair inh inconclusive, Rab9 promoter act 1.4µM, FLuc modulator 8.5µM, ELG1 genotox inconclusive (no result: SMN2 splice up)
C=CCn1c(SCC(=O)N2CCc3ccccc3C2)nc2sc(CC)cc2c1=O	ELG1 repair inh 23.1µM
